Test results from PubChem BioAssay (NCATS).
Where “and” joins values, the source holds several entries; their conditions need not be identical. Equal entries are not always repeated. A number with no mark means an inactive call. Results filed as inconclusive are left out. Calls of active or inactive are those of the source. Unless noted, calls come from the whole dose curve; as a rule, active = well fitted curve in either direction with a large enough effect (not every such curve was filed as active); inconclusive = small, poorly fitted or top-dose-only effect, or another doubt; inactive = flat fitted curve, though single readings scatter.

Tests used:
[1] = AP1 Signaling Pathway (AID 357); conditions: ME-180 AP-1-bla reporter, EGF-induced, beta-lactamase ratio, 5 h;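 note: ME-180 reporter cells stimulated with EGF at its EC50 level; % is set by controls: 0 for no effect and ±100 for the full control effect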
Summary of the method: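 First, ME-180 AP-1-bla cells were cultured overnight at 37 °C in low-serum Opti-MEM. Next, titrated compounds with EC50 EGF were incubated 5 hours. Finally, CCF4 was added for 2.5 hours and the 460/530 nm ratio recorded.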

[2] = Cell Viability - BJ (AID 421; calls by dose curve;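 note: potency is the fitted concentration of half-maximal effect; cells exposed to compound for 40 hours at 37 °C before readout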); conditions: BJ fibroblast viability, qHTS
Summary of the method: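 Cytotoxicity in human BJ foreskin fibroblasts is scored as loss of cellular ATP after a 40-hour exposure, measured by luciferase luminescence. Controls are DMSO and 100 uM tamoxifen.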

[3] = Cell Viability - Hek293 (AID 427;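 active = compounds whose dose-response curve shows a full or clear partial loss of cell viability, called from curve shape rather than a numeric limit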;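 note: potency is the fitted concentration of half-maximal effect; cells exposed to compound for 40 hours at 37 °C before reading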); conditions: qHTS
Summary of the method: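 qHTS, human embryonic kidney (adenovirus-transformed) cells; 40 hr cpd, 37 °C; CellTiter-Glo ATP luminescence. Norm: DMSO = 0, 100 uM tamoxifen = 100% inhibition. Hill-fit AC50.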

[4] = Cell Viability - HepG2 (AID 433; calls by dose curve;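 note: potency is the fitted concentration of half-maximal effect; potency for ATP loss meaning cytotoxicity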); conditions: qHTS
Summary of the method: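 Cytotoxicity is scored as loss of intracellular ATP in HepG2 cells exposed to compounds for 40 h. Concentration-response curves, normalized to DMSO and 100 uM tamoxifen, give AC50 values.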

[5] = NFAT Signaling Pathway (AID 444); conditions: Jurkat NFAT-bla M1, carbachol, beta-lactamase ratio, 5 h;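 note: carbachol stimulus at about its EC50 of 1 µM final; % is set by controls: 0 for no effect and ±100 for the full control effect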
Summary of the method: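 Jurkat cells with NFAT-driven β-lactamase reporter and co-expressed M1 receptor, stimulated with carbachol (final 1 uM, ~EC50), compound titration, 5 h at 37 °C. CCF4 loaded 1 h at RT; 460/530 nm ratio gave %activity and AC50.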

[6] = Stat Signaling Pathway (AID 446); conditions: ME-180 (cervical carcinoma) SIE beta-lactamase reporter, IL-6 stimulated, 5 h;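 note: ME-180 cervical cancer cells given 40 pM IL-6 alongside compound; SIE-controlled beta-lactamase reporter measured as 460/530 nm FRET emission ratio; % is set by controls: 0 for no effect and ±100 for the full control effect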
Summary of the method: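 Emission at 460 and 530 nm (excitation 405 nm) reports SIE-controlled beta-lactamase in ME-180 cells. Cells received compound with 40 pM IL-6 for 5 hrs at 37 C; data scaled between 300 pM IL-6 and 125 nM JAK-inhibitor controls.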

[7] = molecular target: Glucocorticoid receptor (Homo sapiens) (UniProt P04150); test: GR-GFP Redistribution (AID 450;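 active = compounds whose dose series gives a full or clear partial fitted curve of increased nuclear translocation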; note: potency is the fitted concentration of half-maximal effect); conditions: U2OS GR-GFP nuclear translocation, laser cytometry, 2 h
Chain of Glucocorticoid receptor (Homo sapiens) (P04150 whole entry, looked up, the tested form may be a part): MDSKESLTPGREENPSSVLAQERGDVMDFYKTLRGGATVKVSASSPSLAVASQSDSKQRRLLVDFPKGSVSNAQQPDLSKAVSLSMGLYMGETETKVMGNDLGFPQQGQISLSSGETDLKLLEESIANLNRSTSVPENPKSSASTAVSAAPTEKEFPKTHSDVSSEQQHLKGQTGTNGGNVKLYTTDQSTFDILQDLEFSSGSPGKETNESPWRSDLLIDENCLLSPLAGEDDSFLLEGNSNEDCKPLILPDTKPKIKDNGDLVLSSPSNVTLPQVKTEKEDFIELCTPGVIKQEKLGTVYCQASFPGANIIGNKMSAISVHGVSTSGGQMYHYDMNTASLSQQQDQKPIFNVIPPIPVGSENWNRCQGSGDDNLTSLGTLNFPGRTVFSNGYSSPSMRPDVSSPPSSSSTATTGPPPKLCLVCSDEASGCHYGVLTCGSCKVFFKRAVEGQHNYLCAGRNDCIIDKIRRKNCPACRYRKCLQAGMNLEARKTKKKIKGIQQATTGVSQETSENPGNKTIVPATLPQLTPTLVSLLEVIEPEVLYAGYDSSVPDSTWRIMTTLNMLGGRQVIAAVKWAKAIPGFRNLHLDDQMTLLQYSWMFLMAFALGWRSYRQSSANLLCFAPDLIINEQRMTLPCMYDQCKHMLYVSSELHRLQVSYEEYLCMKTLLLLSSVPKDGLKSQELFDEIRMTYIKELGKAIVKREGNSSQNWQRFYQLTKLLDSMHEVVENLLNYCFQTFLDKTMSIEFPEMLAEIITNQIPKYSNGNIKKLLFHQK

[8] = molecular target: Glucocorticoid receptor (Homo sapiens) (UniProt P04150); test: GR-EFC Redistribution (AID 451; calls by dose curve; note: potency is the fitted concentration of half-maximal effect); conditions: CHO-K1 GR-EFC translocation, beta-gal luminescence, 2 h
Summary of the method: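 CHO-K1 cells expressing nuclear EA and GR-ED fragments of b-gal; compounds titrated up to 46 uM final, 2 h at 37 C. GR nuclear translocation read as complemented b-gal luminescence after 1 h RT detection.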

[9] = molecular target: Mitogen-activated protein kinase 10 (Mus musculus) (UniProt Q61831); test: JNK3 AlphaScreen Assay (AID 530); conditions: JNK3 lysate, c-Jun phosphorylation; series mostly up to 57.1 µM;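 note: kinase came from lysate of stimulated human HepG2 cells; signal reports phosphorylation of biotinylated GST-cJun 1-79 at Ser73 with 10 µM ATP; % is set by controls: 0 for no effect and ±100 for the full control effect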
Summary of the method: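 Activity was read by AlphaScreen after JNK3-containing HepG2 lysate (cytokine pre-activated) phosphorylated biotinylated GST-cJun with 10 uM ATP at room temperature. Phospho-Ser73 cJun antibody with Protein-A acceptor beads provided detection.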

[10] = Cell Viability - NIH 3T3 (AID 541; active = well fitted curve in the direction sought with a large enough effect; an effect the other way counts as inactive or inconclusive; note: nearly all actives have a fitted effect of over 25% in size; note: potency is the fitted concentration of half-maximal effect;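 for activity change, negative = cytotoxicity: plate controls were DMSO alone for no effect and tamoxifen positive control for full effect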); conditions: NIH 3T3 cell viability, qHTS; activity change, negative = cytotoxicity: at 92.2 µM (top of the series)
Summary of the method: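 Intracellular ATP (CellTiter-Glo luminescence, 20 min at room temperature) measured after 40 hr compound exposure at 37 °C of 1000 NIH 3T3 mouse fibroblasts/well in complete medium; AC50 derived by Hill-equation modelling of qHTS concentration-response curves.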

[11] = Cell Viability - SH-SY5Y (AID 544; active = well fitted curve in the direction sought with a large enough effect; an effect the other way counts as inactive or inconclusive; note: nearly all actives have a fitted effect of over 55% in size; note: potency is the fitted concentration of half-maximal effect); conditions: SH-SY5Y neuroblastoma cell viability; series mostly up to 92.2 µM
Summary of the method: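 Cytotoxicity measured via ATP-dependent luciferase luminescence (CellTiter-Glo) following 40 h, 37 °C exposure of 1500 SH-SY5Y cells per well. Concentration-response data were fitted with the standard Hill equation to give AC50.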

[12] = Cell Viability - Renal Proximal Tubule (AID 545; active = well fitted curve in the direction sought with a large enough effect; an effect the other way counts as inactive or inconclusive; note: nearly all actives have a fitted effect of over 40% in size; note: potency is the fitted concentration of half-maximal effect;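 for activity change, negative = cytotoxicity: 0% = DMSO only and -100% = 100 µM tamoxifen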); conditions: renal proximal tubule cells viability, primary cells of rat origin; series mostly up to 91.7 µM
Summary of the method: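 Cytotoxicity is scored as a concentration-dependent drop in cellular ATP in primary rat renal proximal tubule cells exposed for 40 hr. AC50 derives from Hill modelling.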

[13] = molecular target: Lysosomal acid glucosylceramidase (Homo sapiens) (UniProt P04062); test: Glucocerebrosidase-p2 (AID 348; in the data active = potency below about 10 µM; note: potency is the fitted concentration of half-maximal effect); conditions: purified GBA, blue fluorogenic substrate, 40 min
Chain of Lysosomal acid glucosylceramidase (Homo sapiens) (P04062 whole entry, looked up): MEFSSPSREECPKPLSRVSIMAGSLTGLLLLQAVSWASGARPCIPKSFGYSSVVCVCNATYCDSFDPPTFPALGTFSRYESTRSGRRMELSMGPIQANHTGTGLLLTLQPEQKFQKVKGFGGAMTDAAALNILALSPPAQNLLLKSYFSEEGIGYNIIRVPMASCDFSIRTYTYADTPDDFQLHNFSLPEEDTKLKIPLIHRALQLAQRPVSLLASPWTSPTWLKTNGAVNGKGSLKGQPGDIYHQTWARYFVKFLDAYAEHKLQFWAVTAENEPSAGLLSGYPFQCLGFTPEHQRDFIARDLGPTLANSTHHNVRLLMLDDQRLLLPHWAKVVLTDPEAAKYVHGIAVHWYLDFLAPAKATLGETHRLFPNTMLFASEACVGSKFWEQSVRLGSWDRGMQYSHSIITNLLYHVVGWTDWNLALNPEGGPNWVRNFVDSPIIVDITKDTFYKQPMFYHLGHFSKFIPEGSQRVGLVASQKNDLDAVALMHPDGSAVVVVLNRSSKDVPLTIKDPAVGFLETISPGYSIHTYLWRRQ
Summary of the method: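 Normal human glucocerebrosidase (0.2 nM) with blue fluorogenic substrate (80 uM final) in citrate/phosphate pH 5.9 with 10mM sodium taurocholate, 0.01% tween-20; 40 min RT, NaOH/glycine stop; fluorescence Ex 365/Em 440; AC50 from a titration from 0.6 nM upwards.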

[14] = molecular target: Cytochrome P450 1A2 (Homo sapiens) (UniProt P05177); test: p450-cyp1a2 (AID 410; calls by dose curve; note: potency is the fitted concentration of half-maximal effect;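 for activity change, negative = inhibition: -100% = full effect of reference inhibitor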); conditions: recombinant CYP1A2, luciferin-ME demethylation, luminescence; series mostly up to 25.6 µM
Chain of Cytochrome P450 1A2 (Homo sapiens) (P05177 whole entry, looked up): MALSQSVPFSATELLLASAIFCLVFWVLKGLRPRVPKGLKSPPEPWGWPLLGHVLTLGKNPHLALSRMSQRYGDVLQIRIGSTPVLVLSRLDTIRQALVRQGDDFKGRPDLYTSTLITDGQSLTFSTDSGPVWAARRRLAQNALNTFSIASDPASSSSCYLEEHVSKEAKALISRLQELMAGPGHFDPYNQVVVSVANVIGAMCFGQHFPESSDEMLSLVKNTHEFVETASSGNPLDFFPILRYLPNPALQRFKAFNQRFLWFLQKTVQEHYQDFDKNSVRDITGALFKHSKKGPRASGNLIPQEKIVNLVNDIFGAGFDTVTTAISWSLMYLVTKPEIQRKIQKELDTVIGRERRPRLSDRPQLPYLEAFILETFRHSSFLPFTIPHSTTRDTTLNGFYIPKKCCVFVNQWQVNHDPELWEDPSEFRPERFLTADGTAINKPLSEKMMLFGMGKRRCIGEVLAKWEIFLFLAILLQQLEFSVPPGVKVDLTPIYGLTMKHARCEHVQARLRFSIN
Summary of the method: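 Luminescent demethylation readout: Luciferin-ME (100uM, equal to Km) turned over by 20nM CYP1A2 for 60 min at room temperature after NADPH regeneration addition, following 10 min compound preincubation. Normalization used 57 uM furafylline as full inhibition.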

[15] = Cell Viability - Jurkat (AID 426;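 active = dose-dependent loss of cell ATP signal giving a full or clear fitted curve, ranked by lower potency value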;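 note: potency is the fitted concentration of half-maximal effect; cells exposed to compound for 40 hours at 37 °C before ATP read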); conditions: qHTS
Summary of the method: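 Cytotoxicity taken as drop in cellular ATP (CellTiter-Glo luminescence, 20 min room temperature) after 40 hr, 37C treatment of 5000 Jurkat Clone E6-1 cells per well; concentration-response fitted with Hill equation for AC50.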

[16] = Cell Viability - MRC5 (AID 434; calls by dose curve;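 note: potency is the fitted concentration of half-maximal effect; cells exposed to compound for 40 hours at 37 °C; potency reflects cytotoxicity seen as loss of intracellular ATP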); conditions: MRC5 lung fibroblast viability, qHTS
Summary of the method: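 ATP luminescence read-out (CellTiter-Glo, 20 min RT) after 40 hr, 37 °C compound exposure of 1500 MRC5 cells/well. Data normalized to DMSO (basal) and 100 uM tamoxifen (100% inhibition); AC50 from standard Hill equation.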

[17] = Cell Viability - SK-N-SH (AID 435; calls by dose curve; note: potency is the fitted concentration of half-maximal effect); conditions: SK-N-SH neuroblastoma cell viability qHTS
Summary of the method: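 Cells seeded at 1500 per well and incubated 5 hr at 37 °C. Compound added, then 40 hr at 37 °C. CellTiter-Glo added, 20 min at room temperature, luminescence read.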

[18] = Cell Viability - N2a (AID 540; active = well fitted curve in the direction sought with a large enough effect; an effect the other way counts as inactive or inconclusive;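 note: plate controls were DMSO alone for no effect and tamoxifen control for full effect; nearly all actives have a fitted effect of over 45% in size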); conditions: N2a mouse neuroblastoma cell viability; activity change, negative = cytotoxicity: at 92.2 µM (top of the series)
Summary of the method: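 CellTiter-Glo ATP luminescence, read 20 min after reagent at room temperature, reported viability following 40 h compound treatment at 37 °C. N2a mouse neuroblastoma cells seeded 1500/well; Hill equation gave AC50.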

[19] = Cell Viability - HUV-EC-C (AID 542; active = well fitted curve in the direction sought with a large enough effect; an effect the other way counts as inactive or inconclusive; note: % is set by controls: 0 for no effect and ±100 for the full control effect; nearly all actives have a fitted effect of over 35% in size); conditions: HUV-EC-C endothelial cell viability, qHTS; series mostly up to 92.2 µM
Summary of the method: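 CellTiter-Glo luminescence measured ATP loss in HUV-EC-C cells (1000/well) after 40 hr compound exposure at 37 °C, in complete culture medium. Concentration-response data were Hill-fitted to give AC50.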

[20] = Cell Viability - H-4-II-E (AID 543; active = well fitted curve in the direction sought with a large enough effect; an effect the other way counts as inactive or inconclusive; note: % is set by controls: 0 for no effect and ±100 for the full control effect; nearly all actives have a fitted effect of over 35% in size); conditions: H-4-II-E rat hepatoma viability; series mostly up to 92.2 µM
Summary of the method: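 CellTiter-Glo luminescence (intracellular ATP) measured after 40 h compound exposure at 37 °C in H-4-II-E rat hepatoma cells seeded at 1500/well. Values are AC50s fitted with the standard Hill equation.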

Structure (SMILES): COC(=O)C1=C(C)NC(C)=C(C(=O)OC)C1c1ccccc1[N+](=O)[O-]
- activity change, negative = inhibition ([1]; at 17.2 µM (top of the series)): -27.7%
- Potency [2]: > 92 µM
- Potency [3]: > 92 µM
- Potency [4]: > 92 µM
- activity change, negative = inhibition ([5]; at 17.2 µM (top of the series)): -7.96%
- activity, negative = inhibition ([6]; at 17.2 µM (top of the series)): -12.5% and -20.9%
- activity, negative = inhibition ([6]; at 38 µM (top of the series)): -13.9%
- Potency [7]: > 46 µM and > 20.6 µM
- Potency [8]: > 46 µM and > 20.6 µM
- Potency [9]: inactive
- Potency [10]: 2 µM (active)
- Potency [11]: 25.1 µM (active)
- Potency [12]: 31.6 µM (active)

Structure (SMILES): Cc1cccc(Nc2cc(Cl)nc(SCC(=O)O)n2)c1C
- Potency [13]: > 11.4 µM
- activity change, negative = inhibition ([1]; at 7.69 µM (top of the series)): 3.12%
- Potency [14]: inactive
- activity change, negative = inhibition ([5]; at 7.69 µM (top of the series)): 11.7%
- activity, negative = inhibition ([6]; at 7.69 µM (top of the series)): 0.678%
- Potency [7]: > 46 µM
- Potency [8]: > 46 µM and > 9.22 µM
- activity change, negative = inhibition [9]: 0.662% [at 11.4 µM]

Structure (SMILES): CNC(=O)Oc1ccc2c(c1)[C@]1(C)CCN(C)[C@@H]1N2C
- activity change, negative = inhibition ([1]; at 17.2 µM (top of the series)): 8.81%
- activity change, negative = inhibition ([5]; at 17.2 µM (top of the series)): 5.79%
- activity, negative = inhibition ([6]; at 17.2 µM (top of the series)): 4.34%

Structure (SMILES): Cc1cc2c(cc1S(N)(=O)=O)S(=O)(=O)CCC2
- activity change, negative = inhibition ([1]; at 17.2 µM (top of the series)): 4.34%
- Potency [14]: inactive
- activity change, negative = inhibition ([5]; at 17.2 µM (top of the series)): 1.69%
- activity, negative = inhibition ([6]; at 17.2 µM (top of the series)): -10.1%
- Potency [7]: > 20.6 µM
- Potency [8]: > 20.6 µM
- Potency [9]: inactive

Structure (SMILES): N=c1c[n+](N2CCOCC2)[n-]o1
- activity change, negative = inhibition ([1]; at 17.2 µM (top of the series)): 18.9%
- activity change, negative = inhibition ([1]; at 38 µM (top of the series)): 9.68%
- activity change, negative = inhibition ([5]; at 38 µM (top of the series)): 3.52%
- activity, negative = inhibition ([6]; at 17.2 µM (top of the series)): 4.68%
- activity, negative = inhibition ([6]; at 38 µM (top of the series)): -10.2%
- Potency [7]: > 46 µM and > 20.6 µM
- Potency [8]: > 46 µM
- Potency [9]: inactive

Structure (SMILES): NS(=O)(=O)c1cc2c(cc1Cl)NC(CSCc1ccccc1)=NS2(=O)=O
- activity change, negative = inhibition ([1]; at 17.2 µM (top of the series)): -6.04% and -5.71%
- Potency [14]: inactive
- activity change, negative = inhibition ([5]; at 17.2 µM (top of the series)): -9.25% and 1.09%
- activity, negative = inhibition ([6]; at 17.2 µM (top of the series)): -11% and 0.218%
- Potency [7]: > 20.6 µM
- Potency [8]: > 20.6 µM
- Potency [9]: inactive

Structure (SMILES): NC1CCN(c2cccc(Cl)n2)CC1
- activity change, negative = inhibition ([1]; at 38 µM (top of the series)): 2.98%
- Potency [14]: 20 µM (active) and 15.8 µM (active)
- activity change, negative = inhibition ([5]; at 38 µM (top of the series)): -6.65%
- activity, negative = inhibition ([6]; at 38 µM (top of the series)): -14.3%
- Potency [7]: > 46 µM
- Potency [8]: > 46 µM
- Potency [9]: inactive

Structure (SMILES): CCCCOC(=O)c1ccc(O)cc1
- activity change, negative = inhibition ([1]; at 17.2 µM (top of the series)): -21.4%
- Potency [14]: 79.4 nM (active)
- Potency [2]: > 92 µM
- Potency [15]: > 92 µM
- Potency [3]: > 92 µM
- Potency [4]: > 92 µM
- Potency [16]: > 92 µM
- Potency [17]: > 92 µM
- activity change, negative = inhibition ([5]; at 17.2 µM (top of the series)): -15%
- activity, negative = inhibition ([6]; at 17.2 µM (top of the series)): -9.98%
- Potency [7]: > 20.6 µM
- Potency [8]: > 20.6 µM
- Potency [9]: inactive
- activity change, negative = cytotoxicity [18]: 2.23%
- Potency [10]: inactive
- Potency [19]: inactive
- Potency [20]: inactive
- Potency [11]: inactive
- Potency [12]: inactive
